According to PubChem BioAssay (Tox21):
Where “and” joins values, the source holds several entries; their conditions need not be identical. Identical values can stand only once. Inconclusive results are not listed. Where a call stands in place of a potency, no number is given. More than one record can exist for a structure, and the calls need not agree. Calls of active or inactive are those of the source. The call rests on the fitted dose curve; in most records, active means well fitted activation curve with a large enough effect in the repeat runs; inconclusive means weak or mixed curves; inactive means flat fitted curve, though single readings scatter.

test: A CellTox Green Cytotoxicity Assay to monitor cytotoxicity in HepG2 cells - 16 hour (AID 1224876); details: CellTox Green fluorescence; series mostly up to 76.8 µM; further: nearly all actives have a fitted effect of over 45% in size
Description: National Center for Advancing Translational Sciences [NCATS]
NIH Chemical Genomics Center [NCGC]
U.S. Environmental Protection Agency [EPA]
National Institutes of Environmental Health Sciences [NIEHS]
National Toxicology Program [NTP]
Cell-based models are critical for drug discovery. Determining the natural cytotoxic effects resulting from test compounds is an essential research activity. A CellTox Green Cytotoxicity Assay to monitor cytotoxicity in real time of continues cell culture during 40 hours of the compound treatment was used to screen Tox21 10K library compounds in HepG2 cells. CellTox Green Cytotoxicity Assay is a nonlytic, homogeneous, biofluorescent method to measure cytotoxicity in cell culture after experimental manipulation. The assay system uses a proprietary asymmetric cyanine dye that is excluded from viable cells but preferentially stains the dead cell's DNA. […] Viable cells produce no appreciable increases in fluorescence. Therefore, the fluorescence signal produced by the binding interaction with dead cell DNA is proportional to cytotoxicity.
The mixture of HepG2 cell suspension and reagents were dispensed at 600cells/6 ul/well in 1536-well tissue culture treated black solid bottom plates using a Multidrop dispenser. After the assay plates were incubated at a 37 C/5% CO2 incubator for 5 hours, 23 nL of compounds dissolved in DMSO, positive and negative controls was transferred to the assay plate by a pintool work station. The plates were incubated at 37 C for 40 hours. The fluorescence intensity were measured at 0h, 8h, 16h, 24h, 32h and 40h time points using ViewLux plate reader during compound treatment.
Potency means the concentration at half of the fitted maximal effect.

SMILES	Potency
C=C(CC)C(=O)c1ccc(OCC(=O)O)c(Cl)c1Cl	inactive
Cc1c(C)c2c(c(C)c1O)CC[C@@](C)(CCC[C@H](C)CCC[C@H](C)CCCC(C)C)O2	inactive
CCC(COC(=O)CCS)(COC(=O)CCS)COC(=O)CCS	inactive
C#C[C@]1(OC(C)=O)CC[C@H]2[C@@H]3CCC4=C/C(=N/O)CC[C@@H]4[C@H]3CC[C@@]21CC	inactive
CCC(CC)C(C)CCOC(C)=O (stereo not given)	inactive
COc1cc(C)ccc1O	inactive
Cc1c(N)cccc1C(F)(F)F	inactive
[Cu+]	inactive
Cc1ccc(-c2ccccc2)cc1	49 µM (active)
COC(=O)c1ccccc1C	inactive
Cc1nc(-c2ccc(Cl)cc2)oc1COC(C)(C)C(=O)O	inactive
O=C(O)c1ccc2cc(C(=O)O)ccc2c1	inactive
C=C(C)c1cccc(C(=C)C)c1	inactive
CC1(C)CCC[C@]2(C)[C@H]3CCO[C@]3(C)CC[C@@H]12	inactive
O[C@@H]([C@H](O)[C@H](O)CBr)[C@H](O)CBr	inactive
O=C(O)Cc1ccc2c(c1)C(=O)c1ccccc1CO2	inactive
Nc1nc(N)nc(-c2cc(Cl)ccc2Cl)n1	inactive
Cc1cccc(C(=O)O)c1O	inactive
NC(=O)c1cccc([N+](=O)[O-])c1	inactive
OC[C@H]1O[C@H](O[C@H]2O[C@H](CO)[C@@H](O)[C@H](O)[C@H]2O)[C@H](O)[C@@H](O)[C@@H]1O	inactive

SMILES	Potency
CCCCCCC1CCCC(=O)O1 (stereo not given)	inactive
Cc1cc(C(C#N)c2ccc(Cl)cc2)c(Cl)cc1NC(=O)c1cc(I)cc(I)c1O (stereo not given)	inactive
O=[N+]([O-])c1cccc(C(F)(F)F)c1	inactive
Cc1cc(=O)oc2cc(O)cc(O)c12	inactive
O=C(O)c1cc(=O)c2ccccc2o1	inactive
O=S(=O)(O)c1ccccc1/C=C/c1ccc(-c2ccc(/C=C/c3ccccc3S(=O)(=O)O)cc2)cc1	inactive
OC[C@@H](O)[C@@H](O)CO	inactive
CCCCC(CC)CN1CN(CC(CC)CCCC)CC(C)(N)C1 (stereo not given)	19 µM (active)
C#CC1(O)CC[C@H]2[C@@H]3CCC4=CCCC[C@@H]4[C@H]3CC[C@@]21C (stereo not given in full)	34.7 µM (active) and 19 µM (active)
CNC(=O)c1ccccc1Sc1ccc2c(/C=C/c3ccccn3)n[nH]c2c1	inactive
COc1cc(/C=C/c2ccccc2)oc(=O)c1	inactive
C=CC(=O)Nc1cc2c(Nc3ccc(F)c(Cl)c3)ncnc2cc1OCCCN1CCOCC1	21.3 µM (active)
CCCCCCCCCCCCCC[N+](C)(C)C	16.8 µM (active) and 43.6 µM (active) and 23.9 µM (active)
CC1(C)CCC[C@]2(C)[C@H]3CC(=O)O[C@]3(C)CC[C@@H]12	inactive
CCCCC(CC)COC(=O)CCCCC(=O)OCc1ccccc1 (stereo not given)	inactive
CC(C)NC[C@@H](O)COc1ccc(CC(N)=O)cc1	inactive
COC(=O)C1=C(C)NC(C)=C(C(=O)OCCN2CCN(C(c3ccccc3)c3ccccc3)CC2)C1c1cccc([N+](=O)[O-])c1 (stereo not given)	inactive
CN(C)c1ccc(C(=C2C=CC(=[N+](C)C)C=C2)c2ccc(N(C)C)cc2)cc1	10.9 µM (active) and inactive
OCC(F)(F)F	inactive
O=C(O)CN(CCN(CC(=O)O)CC(=O)O)CC(=O)O	1.74 µM (active)
